Results from the supplement of paper PMC10849652.
Of roughly 7,900 targets only a part is listed; those with a hit were picked by preference. About 0.6% of all pairs of compound and target were hits. Unmarked numbers belong to inactive results.

Experiments:
Assay in all cases: log2 fold change, soluble protein after heating vs DMSO (PISA); higher = thermal stabilisation; K562 cells, 10 uM, 30 min; active = over 0.2 and 3.5 SD of the protein, either way, in both replicates (recomputed)
[1] = compound: COC1=CC=C(C=C1)CN2C=CC3=C2C=C(C=C3)C(=O)NO
Summary of the method: (§1)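 Aliquots of K562 cells (2×10^6 cells/mL) treated with 10 μM compound for 30 min were heated for 3 min over 48°C-58°C. After pooling and extraction in PBS with 0.5% NP-40 at 4°C, soluble protein from a 21,000xg, 90 min spin was quantified by TMTpro 16plex LC-MS/MS with channel sums equalised. Thermal stability is expressed against control samples, from duplicates, as a log2 fold change.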

filanesib = compound: CON(C)C(=O)N1N=C(c2cc(F)ccc2F)S[C@@]1(CCCN)c1ccccc1 [filanesib]
Summary of the method: as §1

zotarolimus = compound: CO[C@H]1C[C@@H]2CC[C@@H](C)[C@@](O)(O2)C(=O)C(=O)N2CCCC[C@H]2C(=O)O[C@H]([C@H](C)C[C@@H]2CC[C@H](n3cnnn3)[C@H](OC)C2)CC(=O)[C@H](C)/C=C(\C)[C@@H](O)[C@@H](OC)C(=O)[C@H](C)C[C@H](C)/C=C/C=C/C=C/1C [zotarolimus]
Summary of the method: as §1

idasanutlin = compound: COc1cc(C(=O)O)ccc1NC(=O)[C@@H]1N[C@@H](CC(C)(C)C)[C@](C#N)(c2ccc(Cl)cc2F)[C@H]1c1cccc(Cl)c1F [idasanutlin]
Summary of the method: as §1

alisertib = compound: COc1cc(Nc2ncc3c(n2)-c2ccc(Cl)cc2C(c2c(F)cccc2OC)=NC3)ccc1C(=O)O [alisertib]
Summary of the method: as §1

[2] = compound: COc1cc2nc(-c3cc(F)ccc3O)nc(N[C@@H]3CNC[C@H]3C(C)(C)O)c2cc1OC
Summary of the method: as §1

gefitinib = compound: COc1cc2ncnc(Nc3ccc(F)c(Cl)c3)c2cc1OCCCN1CCOCC1 [gefitinib]
Summary of the method: as §1

[3] = compound: COc1cccc2cc(-c3nc([C@H]4CC[C@H](C(=O)O)CC4)n4ncnc(N)c34)[nH]c12
Summary of the method: as §1

lapatinib = compound: CS(=O)(=O)CCNCc1ccc(-c2ccc3ncnc(Nc4ccc(OCc5cccc(F)c5)c(Cl)c4)c3c2)o1 [lapatinib]
Summary of the method: as §1

pictilisib = compound: CS(=O)(=O)N1CCN(Cc2cc3nc(-c4cccc5[nH]ncc45)nc(N4CCOCC4)c3s2)CC1 [pictilisib]
Summary of the method: as §1

[4] = compound: CS(=O)(=O)c1ccc(-c2cnc(N)c(C(=O)Nc3ccccc3)n2)cc1
Summary of the method: as §1

crizotinib = compound: C[C@@H](Oc1cc(-c2cnn(C3CCNCC3)c2)cnc1N)c1c(Cl)ccc(F)c1Cl [crizotinib]
Summary of the method: as §1

[5] = compound: C[C@@H]1COCCN1C2=NC(=NC(=C2)C3(CC3)S(=O)(=O)C)C4=C5C=CNC5=CC=C4
Summary of the method: as §1

[6] = compound: C[C@H](C1=CC=C(C=C1)C(=O)NC2=C3C=CNC3=NC=C2)N
Summary of the method: as §1

duvelisib = compound: C[C@H](Nc1ncnc2nc[nH]c12)c1cc2cccc(Cl)c2c(=O)n1-c1ccccc1 [duvelisib]
Summary of the method: as §1

gandotinib = compound: Cc1cc(Nc2cc(CN3CCOCC3)c3nc(C)c(Cc4ccc(Cl)cc4F)n3n2)n[nH]1 [gandotinib]
Summary of the method: as §1

tozasertib = compound: Cc1cc(Nc2cc(N3CCN(C)CC3)nc(Sc3ccc(NC(=O)C4CC4)cc3)n2)n[nH]1 [tozasertib]
Summary of the method: as §1

[7] = compound: Cc1cc(SCc2sc(-c3ccc(C(F)(F)F)cc3)nc2C)ccc1OCC(=O)O
Summary of the method: as §1

doramapimod = compound: Cc1ccc(-n2nc(C(C)(C)C)cc2NC(=O)Nc2ccc(OCCN3CCOCC3)c3ccccc23)cc1 [doramapimod]
Summary of the method: as §1

ispinesib = compound: Cc1ccc(C(=O)N(CCCN)[C@@H](c2nc3cc(Cl)ccc3c(=O)n2Cc2ccccc2)C(C)C)cc1 [ispinesib]
Summary of the method: as §1

UniProt Q96DX4, sequence (Q96DX4 whole entry, looked up): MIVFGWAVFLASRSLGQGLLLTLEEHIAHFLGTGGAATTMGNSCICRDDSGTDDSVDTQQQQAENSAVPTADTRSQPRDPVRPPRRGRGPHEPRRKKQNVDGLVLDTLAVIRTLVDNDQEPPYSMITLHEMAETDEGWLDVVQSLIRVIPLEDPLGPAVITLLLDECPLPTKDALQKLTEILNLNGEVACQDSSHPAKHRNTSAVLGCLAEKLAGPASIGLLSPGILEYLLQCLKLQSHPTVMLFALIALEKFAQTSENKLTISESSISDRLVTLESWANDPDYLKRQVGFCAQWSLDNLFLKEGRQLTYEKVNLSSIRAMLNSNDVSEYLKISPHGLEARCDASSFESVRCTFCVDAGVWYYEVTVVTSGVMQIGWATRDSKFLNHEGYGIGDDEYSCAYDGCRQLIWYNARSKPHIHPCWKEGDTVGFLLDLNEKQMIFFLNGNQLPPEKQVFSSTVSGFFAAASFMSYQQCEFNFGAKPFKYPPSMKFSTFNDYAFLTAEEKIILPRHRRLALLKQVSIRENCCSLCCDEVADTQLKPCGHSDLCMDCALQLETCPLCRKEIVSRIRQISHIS
UniProt Q9UPN6, sequence (Q9UPN6 whole entry, looked up): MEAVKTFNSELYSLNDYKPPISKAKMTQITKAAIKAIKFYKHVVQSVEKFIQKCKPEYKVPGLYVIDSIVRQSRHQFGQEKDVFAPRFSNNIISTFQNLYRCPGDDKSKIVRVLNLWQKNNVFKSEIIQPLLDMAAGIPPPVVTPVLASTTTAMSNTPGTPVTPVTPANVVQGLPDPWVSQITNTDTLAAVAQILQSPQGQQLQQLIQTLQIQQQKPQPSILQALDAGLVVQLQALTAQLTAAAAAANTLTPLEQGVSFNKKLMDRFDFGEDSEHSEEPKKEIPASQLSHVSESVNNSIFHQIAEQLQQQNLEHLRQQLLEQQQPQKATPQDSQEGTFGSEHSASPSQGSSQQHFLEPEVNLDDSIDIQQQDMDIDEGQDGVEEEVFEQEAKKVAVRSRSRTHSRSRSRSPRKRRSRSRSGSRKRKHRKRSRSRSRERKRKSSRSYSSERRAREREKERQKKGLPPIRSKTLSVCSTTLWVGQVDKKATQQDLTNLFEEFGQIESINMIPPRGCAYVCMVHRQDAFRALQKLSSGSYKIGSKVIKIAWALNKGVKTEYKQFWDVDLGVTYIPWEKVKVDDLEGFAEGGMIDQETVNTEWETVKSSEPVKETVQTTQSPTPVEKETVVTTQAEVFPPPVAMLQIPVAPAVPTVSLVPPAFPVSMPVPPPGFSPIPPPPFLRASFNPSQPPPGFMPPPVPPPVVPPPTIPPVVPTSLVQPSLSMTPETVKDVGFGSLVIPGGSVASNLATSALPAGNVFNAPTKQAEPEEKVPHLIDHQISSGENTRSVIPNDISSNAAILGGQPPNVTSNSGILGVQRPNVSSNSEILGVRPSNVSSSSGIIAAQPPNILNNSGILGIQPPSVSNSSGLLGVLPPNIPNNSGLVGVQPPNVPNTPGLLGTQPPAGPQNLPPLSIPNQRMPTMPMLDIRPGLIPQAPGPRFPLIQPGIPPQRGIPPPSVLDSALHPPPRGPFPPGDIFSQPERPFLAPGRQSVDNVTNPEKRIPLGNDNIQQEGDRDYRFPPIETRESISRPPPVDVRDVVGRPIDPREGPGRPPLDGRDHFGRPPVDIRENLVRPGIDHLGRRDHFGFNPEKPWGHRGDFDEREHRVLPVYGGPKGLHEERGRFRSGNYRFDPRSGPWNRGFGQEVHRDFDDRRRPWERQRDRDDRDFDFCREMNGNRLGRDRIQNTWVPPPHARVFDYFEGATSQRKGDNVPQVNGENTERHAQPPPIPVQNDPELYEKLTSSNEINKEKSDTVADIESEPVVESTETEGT
UniProt Q8TDY2, sequence (Q8TDY2 whole entry, looked up): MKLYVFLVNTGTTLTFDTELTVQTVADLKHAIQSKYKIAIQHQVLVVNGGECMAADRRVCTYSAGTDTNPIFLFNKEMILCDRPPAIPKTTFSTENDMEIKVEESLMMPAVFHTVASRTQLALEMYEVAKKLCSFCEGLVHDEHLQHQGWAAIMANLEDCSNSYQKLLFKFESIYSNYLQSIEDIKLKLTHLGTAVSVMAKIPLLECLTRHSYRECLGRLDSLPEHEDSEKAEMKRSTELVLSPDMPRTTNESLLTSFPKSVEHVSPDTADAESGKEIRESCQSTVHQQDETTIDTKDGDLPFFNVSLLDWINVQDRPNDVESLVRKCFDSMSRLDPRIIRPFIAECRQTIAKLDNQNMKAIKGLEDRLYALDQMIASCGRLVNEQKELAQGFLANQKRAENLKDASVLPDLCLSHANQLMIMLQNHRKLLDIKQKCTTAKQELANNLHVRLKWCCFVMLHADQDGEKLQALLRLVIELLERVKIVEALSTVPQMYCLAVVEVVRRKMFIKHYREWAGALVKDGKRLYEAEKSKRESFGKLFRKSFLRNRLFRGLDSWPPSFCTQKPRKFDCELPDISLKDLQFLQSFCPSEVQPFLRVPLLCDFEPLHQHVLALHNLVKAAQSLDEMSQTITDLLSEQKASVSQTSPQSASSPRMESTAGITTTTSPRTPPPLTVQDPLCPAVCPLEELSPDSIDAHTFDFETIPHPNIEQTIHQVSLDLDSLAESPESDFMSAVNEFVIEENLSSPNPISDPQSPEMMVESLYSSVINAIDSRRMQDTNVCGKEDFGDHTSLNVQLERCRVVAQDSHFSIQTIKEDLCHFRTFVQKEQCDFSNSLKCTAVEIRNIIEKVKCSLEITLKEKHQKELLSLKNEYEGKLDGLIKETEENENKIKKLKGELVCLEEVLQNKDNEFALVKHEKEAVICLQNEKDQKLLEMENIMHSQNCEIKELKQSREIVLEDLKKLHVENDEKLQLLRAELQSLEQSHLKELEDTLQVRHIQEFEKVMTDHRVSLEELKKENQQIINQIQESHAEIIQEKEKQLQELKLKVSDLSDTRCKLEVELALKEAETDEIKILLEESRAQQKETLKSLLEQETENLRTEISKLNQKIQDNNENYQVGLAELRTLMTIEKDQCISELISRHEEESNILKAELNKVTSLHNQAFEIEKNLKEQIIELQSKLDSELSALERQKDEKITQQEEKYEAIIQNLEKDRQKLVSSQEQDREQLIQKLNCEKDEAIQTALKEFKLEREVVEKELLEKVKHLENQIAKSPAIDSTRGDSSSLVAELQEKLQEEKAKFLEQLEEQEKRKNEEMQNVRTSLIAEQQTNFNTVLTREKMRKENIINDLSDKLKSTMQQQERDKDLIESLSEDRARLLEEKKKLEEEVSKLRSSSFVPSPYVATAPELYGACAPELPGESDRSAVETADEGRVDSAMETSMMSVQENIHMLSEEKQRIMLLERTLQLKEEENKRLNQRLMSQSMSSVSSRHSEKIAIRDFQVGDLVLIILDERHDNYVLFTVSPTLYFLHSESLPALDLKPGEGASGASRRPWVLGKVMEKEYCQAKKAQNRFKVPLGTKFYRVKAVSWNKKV
UniProt Q06609, sequence (Q06609 whole entry, looked up): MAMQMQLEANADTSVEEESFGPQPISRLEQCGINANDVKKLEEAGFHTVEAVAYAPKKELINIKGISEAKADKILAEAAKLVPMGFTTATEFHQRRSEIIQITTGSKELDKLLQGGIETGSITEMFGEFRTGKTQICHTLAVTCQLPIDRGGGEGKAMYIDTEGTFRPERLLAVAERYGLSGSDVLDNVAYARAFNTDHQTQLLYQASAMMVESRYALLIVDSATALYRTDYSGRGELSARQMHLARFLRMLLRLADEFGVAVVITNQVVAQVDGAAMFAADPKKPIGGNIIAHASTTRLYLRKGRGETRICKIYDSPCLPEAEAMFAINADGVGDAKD

Target	log2 fold change [1]	log2 fold change (filanesib)	log2 fold change (zotarolimus)	log2 fold change (idasanutlin)	log2 fold change (alisertib)	log2 fold change [2]	log2 fold change (gefitinib)	log2 fold change [3]	log2 fold change (lapatinib)	log2 fold change (pictilisib)	log2 fold change [4]	log2 fold change (crizotinib)	log2 fold change [5]	log2 fold change [6]	log2 fold change (duvelisib)	log2 fold change (gandotinib)	log2 fold change (tozasertib)	log2 fold change [7]	log2 fold change (doramapimod)	log2 fold change (ispinesib)
RAD51 (UniProt Q06609)	-0.057	0.003	-0.034	-0.072	0.041	-0.022	-0.07	0.012	-0.024	-0.02	0.005	-0.061	-0.079	-0.019	0.108	0.01	-0.026	-0.005	-0.025	-0.009
SCAF8 isoform 2 (UniProt Q9UPN6)	0.026	0.002	0.022	-0.003	-0.027	0.048	0.058	0.015	-0.007	-0.055	0.085	-0.011	0.1	-0.018	0.053	-0.098	-0.039	0.065	0.003	-0.181
RSPRY1 (UniProt Q96DX4)	-0.065	0.01	-0.01	-0.061	-0.051	-0.006	0.048	0.031	0.046	0.054	-0.037	0.11	0.02	-0.006	0.142	0.067	-0.053	0.012	0.083	0.033
RPS4X (UniProt P62701)	-0.059	0.314	-0.001	0.148	-0.099	-0.038	-0.048	-0.222	0.102	-0.155	-0.027	0.021	-0.378	0.333	-0.211	0.264	0.039	-0.023	0.18	-0.141
RPS16 (UniProt P62249)	-0.117	0.092	0.025	0.093	-0.167	-0.027	-0.014	-0.199	0.046	-0.162	-0.107	0	-0.353	0.214	-0.118	0.172	0.021	-0.023	0.055	-0.088
RPS21 (UniProt P63220)	-0.033	0.086	-0.021	0.031	-0.069	0.04	0.002	-0.022	-0.027	-0.01	-0.053	0.141	-0.108	0.044	-0.001	0.048	-0.005	-0.004	-0.022	0.015
RB1CC1 (UniProt Q8TDY2)	0.435 (active)	-0.079	0.014	-0.002	-0.112	0.182	-0.042	-0.049	0.181	0.083	0.062	0.041	-0.006	0.033	-0.006	0.132	-0.013	0.011	0.037	-0.02
RBM8A (UniProt Q9Y5S9)	-0.061	0.028	-0.018	-0.01	-0.024	0.094	0.038	-0.029	-0.028	-0.013	0.012	0.287 (active)	0.007	0.025	0.019	0.069	-0.015	0.025	-0.078	0.099
